# MEKK3 PB1 HTS = MEKK3-MEK5 PB1 interaction, increase or decrease; Q99759; bead-based flow cytometry, Alexa488-MEK5 binding to MEKK3; actives lie on both sides; 0 = blocked by unlabeled MEK5, 100 = vehicle; actives 1.4% (n = 290,000); AID 1529; binding response (% of control), % at 10 µM;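 active = binding response more than 3 SD above or below the average of its plate-row segment, actives on both sides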;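 note: Alexa488 bead fluorescence after subtracting the streptavidin-only scavenger bead signal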
# CHT PAM = allosterically activates the human high affinity choline transporter | CHT-expressing cells, membrane potential dye, choline EC20; active compounds read high; LV-AA mutant CHT in HEK293 cells | B-score at 10 µM | Q9GZV3 | AID 488977 | actives 0.49% (n = 310,000);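 active = initial fluorescence not abnormally high and integrated response B-score, plate-corrected, over 3 SD above library mean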
# MEKK2 WT-MEK5 = raises or lowers MEK5 binding to wildtype human MEKK2 PB1 domain. Q9Y2U5. bead flow cytometry, Alexa488-MEK5 binding to MEKK2 WT; actives lie on both sides. binding response (% of control), % at 10 µM. actives 1.1% (n = 290,000); in the data active = binding response below about 67% or above about 130%
# MEKK2mut PB1 HTS = signal of MEK5 binding to mutant human MEKK2 PB1 domain; bead flow cytometry, Alexa488-MEK5 binding to MEKK2 mutant; actives 0.35% (n = 290,000); percent response, % at 10 µM; in the data active = percent response above about 24%, passing the limit was not always enough
# CHT block = human CHT choline transport inhibition; CHT-expressing cells, membrane potential dye, choline response; active compounds read low; actives 0.86% (n = 310,000); AID 488975; B-score at 10 µM; Q9GZV3;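 active = B-score over 3 SD under the library average, and starting fluorescence ratio not unusually high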;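 note: choline stimulus applied at its EC90 after an EC20 pre-addition; B-score computed on integrated fluorescence ratio after choline addition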
# Mot1-301 SUMO = SUMOylation pathway inhibition by Mot1-301 growth rescue | actives 1% (n = 320,000) | growth rescue, % at 18.8 µM | AID 2716 | S. cerevisiae Mot1-301 growth rescue, ATP luminescence, 38.5C; percent above DMSO median, 100 means doubled;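 active = every valid replicate shows activation above 250% relative to neutral control wells; inactive = the rest, any valid replicate at or below 250%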;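 note: OY570 slx delta 5 strain wells were the positive control but not used for scaling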
# CHT block conf = confirmation of human choline transporter CHT inhibitors. shares compounds with CHT block. CHT-expressing cells, choline membrane potential dye; LV-to-AA substituted CHT, HEK293 cells. CHT activity remaining % of control (active compounds read low), % at 10 µM. actives 70% (n = 2,400);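 active = choline transporter activity left, mean of duplicates at 10 µM, below buffer-only control mean minus 3 SD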;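 note: depolarization triggered by choline at its EC90 following an EC20 pre-addition; 0% = hemicholinium-3 full block and 100% = buffer-only control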
# HEK293 MPD ctr = activity in parental HEK293 cells lacking CHT. shares compounds with CHT block. membrane potential dye, choline response; active = decrease or increase beyond buffer ±3SD. membrane potential ratio readout (active if shifted either direction beyond buffer ±3SD; no single direction) at 10 µM. actives 4% (n = 2,400);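 note: parental cells lack the transporter so any hit is non-specific; ratio is peak minus trough fluorescence over baseline after EC90 choline challenge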
# Starred values were filed as active, the others as inactive; i = inactive; / = no result given. An excerpt weighted towards active compounds, which were near 4.1% of everything screened.
SMILES,MEKK3 PB1 HTS,CHT PAM,MEKK2 WT-MEK5,MEKK2mut PB1 HTS,CHT block,Mot1-301 SUMO,CHT block conf,HEK293 MPD ctr
O=C(CCC(=O)N1CCN(c2ccc(C(F)(F)F)cn2)CC1)c1cccs1,/,/,/,/,/,12,/,/
CN(C)S(=O)(=O)N1CCC(Oc2cccc(C(=O)N3CCCCCCC3)c2)CC1,101,i,102,-4,i,38,/,/
CC(C)c1ccc(/C=C2\NC(=S)N(Cc3cccnc3)C2=O)cc1,99,i,97,2,i,19,/,/
Cc1ccc(F)cc1NC(=O)c1ccc(NS(=O)(=O)c2ccc(Br)s2)cc1,105,i,100,-1,-7.1*,-10,50%*,i
O=C(Cc1cccs1)N(Cc1cccs1)C1(C(=O)NC2CCCCC2)CCCCC1,99,i,100,-3,i,-26,/,/
Cc1ccc(CS(=O)Cc2ccc(C(=O)NC3CCCCCC3)o2)cc1 (configuration not stated),96,i,99,2,-9.5*,-7,36%*,i
O=C(CCc1ccccc1)N1CCN(c2ccccn2)CC1,101,i,102,-1,i,12,/,/
COc1ccc([N+](=O)[O-])cc1NC(=O)COC(=O)Cc1cc(OC)c(OC)c(OC)c1,99,i,99,-1,i,6,/,/
CC1Cc2ccccc2N1C(=O)COC(=O)c1ccc(O)cc1 (configuration not stated),102,i,100,0,-5.5*,-13,52%*,i
N#C/C(=C(/O)CCl)c1nc(-c2ccccc2)cs1,89,i,92,-10,-8.4*,-16,-32%*,i
O=C(NNc1ccc(C(F)(F)F)cc1[N+](=O)[O-])c1ccc(NS(=O)(=O)c2ccc(F)cc2)cc1,98,i,98,-1,-10*,-21,52%*,i
CCC1CCCCN1CCCNC(=O)c1ccc(N2CCOCC2)c(NS(=O)(=O)c2ccc(OC)cc2)c1 (configuration not stated),94,i,102,-2,-6.8*,2,42%*,i
COc1ccc(/C=C/c2cc(C(=O)O)c3ccccc3n2)cc1,84,i,89,-24,i,-12,/,/
CCn1cc(C(=O)NCCCN2CCN(C)CC2)c(=O)c2cc(S(=O)(=O)N3CCc4ccccc4C3)ccc21,87,i,89,-3,-9.1*,-3,i,i
Cc1n[nH]c(C)c1CCCCOc1ccccc1[N+](=O)[O-],108,i,104,12,-5.5*,0,52%*,i
CCOC(=O)Cc1csc(NC(=O)NC2(C(F)(F)F)Oc3ccc(Cl)cc3O2)n1 (configuration not stated),105,i,103,-11,i,15,/,/
Cc1ccc(S(=O)(=O)N2CCC(=O)N(CCOCc3ccc(F)cc3)CC2)cc1,68,i,80,1,-5.9*,-2,54%*,i
CCCCC(=O)Nc1ccc(C(=O)NN2C(=O)c3ccccc3C2=O)cc1,100,i,103,4,i,-4,/,/
O=c1[nH]ncc(N2CCCC2)c1Cl,98,i,97,-1,-10*,-6,42%*,i
CCOc1ccc(N2C(=O)CC(NC3CCN(C(=O)c4ccc(F)cc4)CC3)C2=O)cc1 (configuration not stated),102,i,95,0,i,-4,/,/
COc1cccc2c(Cl)c(CC=C(Cl)Cl)c(C)nc12,101,i,89,-10,i,-15,/,/

# Screening results as filed in PubChem.
